# Source: PubChem
# The sample as a whole holds a higher share of hits than the screen did.
# Pf Dd2 growth: blocks in vitro growth of P. falciparum Dd2 | Potency, µM (highest dose often 28.9 µM), inactives show at the highest dose activity, negative = inhibition, actives largely listed as inhibitors | P. falciparum Dd2 growth, SYBR Green, 72 h | actives 4.3% (n = 120,000); active = well fitted inhibition curve with a large enough effect;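 note: plate controls were DMSO vehicle for no effect and reference drug for full effect; nearly all actives have a fitted effect of over 65% in size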
#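 Readout: SYBR Green fluorescence, 485 nm excitation, 535 nm emission, after ~16 h lysis at 37C. Before that, Dd2-infected red cells (2.5% hematocrit) grew 72 h with compound, 29 uM top final concentration.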
# Active calls of the source: *; i = inactive; [ ] = dose if it differs, or a comment. Potency is the fitted concentration of half-maximal effect.
SMILES,Pf Dd2 growth
C[S+](=O)([O-])N1Cc2ccccc2CC2(CCN(CC3CCCCC3)CC2)C1,-21%
CCC(=O)N1CCN(c2nc3c(s2)CC(C(=O)Nc2cccc(C)c2C)CC3)CC1 (stereo not drawn),4µM*
COc1ccc(NC(=O)C(Cc2ccccc2)n2cccc2)cc1OC (stereo not drawn),-17%
CN(C)c1nc(NC2CC(c3cc(=O)[nH]c(C4CC4)n3)C2)ncc1F (stereo not drawn),i
COc1ccc(CN2C(=O)CO[C@H]3CN(CC4CC4)C[C@H]32)cc1,i
CCCC[C@H](N)C(=O)N1CCC2(CC1)CC(=O)N(Cc1cc(F)cc(F)c1)C2,-25%
COc1ccccc1CN1CCC(n2cc[nH]c2=O)CC1,6%[44.1 µM]
C=CCOc1cc(C)c2c(c1C)[C@H](O)C([C@H](C)C(=O)NCCOC)CC2 (stereo partly drawn),-13%[44.1 µM]
O=C(Cc1cccc(Cl)c1)NCc1c[nH]c2ncccc12,-19%[44.1 µM]
CCc1cccc2sc(N3CCN(C(=O)c4cc5ccccc5cc4OC)CC3)nc12,-27%
O=C(C[C@@H]1CCNC[C@@H]1Cc1cc(-c2ccccc2)on1)N1CCOCC1,10%[44.1 µM]
Cc1ccc(Nc2c(-c3ccc(C)cc3)nc3c(C)cccn23)cc1,-29%
CNC(C)c1ccncc1 (stereo not drawn),5%[44.1 µM]
CCC(=O)N1CCC(n2nccc2NC(=O)Nc2ccccc2OC)CC1,2%
Cc1nn(C(=O)CCCC(=O)N2CCC(Cc3nncn3C(C)C)CC2)c2ccccc12,-10%
CC(C)c1noc([C@@H]2C[C@H](NS(=O)(=O)c3ccccc3)CN2C)n1,-1%[44.1 µM]
O=C(c1cccnc1)N1CCOCC2(C1)CN([S+](=O)([O-])c1ccccc1)C2,24%[44.1 µM]
CC(C)c1nncn1C1CCN(S(=O)(=O)c2ccc(F)cc2)CC1,19%
COc1ccc(OC)c(NC(=O)C(C)n2c(=O)c(-c3ccccc3NC(C)=O)nc3ccccc32)c1 (stereo not drawn),11µM*
CCc1ccc(CN(Cc2ccco2)C(=O)c2cc(-c3ccc(C)c(F)c3)on2)cc1,480%[5.79 µM]
CCN1C(=O)C2(CCN(C(=O)c3c(C)noc3C)CC2)c2ccccc21,3.5µM*
CN(C(=O)Nc1ccccc1)C1CCOc2ccccc21 (stereo not drawn),i
Cc1ccccc1NC(=O)Cn1c(-c2cccc(Cl)c2)nc(C)c(CCO)c1=O,i
Cc1ccccc1NC(=O)CSc1nc(-c2ccccc2C)nc2cc(=O)[nH]n12,i
Cc1cccc(-c2cc(NC(=O)COc3ccccc3F)n(-c3ccccc3)n2)c1,19%
SMILES,Pf Dd2 growth
COc1ccc(-c2noc([C@@H](C)NC(=O)Cc3ccccc3)c2C(=O)O)cc1,i
O=C(NCCOc1ccccc1Cl)C1CCC(=O)N(C2CCCC2)C1 (stereo not drawn),-9%
COc1ccccc1CNC(=O)CN1CCC(CO)CC1,12%
CCCCCC(=O)Nc1nc2c(s1)C[C@@H]1[C@](C)(CO)[C@H](O)CC[C@@]1(C)[C@@H]2CC(=O)N[C@@H](CO)CC(C)C,i
c1ccc(Nc2cc3c(cn2)CN(Cc2c[nH]c4ccccc24)CCN3)cc1,4.5µM*
COc1cccc(S(=O)(=O)NCC2Cn3cccc3C(=O)N2C)c1 (stereo not drawn),-5%
O=C(CCNc1c(-c2cccc(F)c2)nc2cnccn12)NCc1ccc(Cl)cc1,-3%
COc1ccccc1Nc1c2c(nc3ccc(NC(=O)c4ccc(N(C)C)cc4)cc13)CCCC2,5.6µM*
COC1CCN(CC2CCCCCN2C(=O)Nc2ccc3c(c2)OCCO3)CC1 (stereo not drawn),i
Cc1cc(NC(=O)CCNS(=O)(=O)c2ccc3c(c2)oc(=O)n3C)ccc1Br,-9%
CCOC(=O)N1CCN(Cc2nc3cc(NC(=O)CC(C)C)ccc3n2C(C)C)CC1,11µM*
COc1ccc(CN2COc3ccc4c(-c5ccccc5)cc(=O)oc4c3C2)cc1,1.1µM*
Cc1nc(-c2ccc(F)cc2)n(Cc2cccc(C(F)(F)F)c2)c(=O)c1CCO,-7%
Cc1cccc(NC(=O)N2CCC3(CC2)CC(N(C(=O)NC(C)C)C2CC2)CCO3)c1 (stereo not drawn),i
COc1cc(Nc2nc(-c3ccccc3)no2)cc(OC)c1OC,-4%
Cc1ccc(Cn2c(C3CCN(C(=O)c4cccc(C)c4)CC3)n[nH]c2=O)cc1,-28%
CCOCc1nc(C2CCCN(C(=O)C(C)C)C2)no1 (stereo not drawn),30%
O=C(O)CSCC(=O)N1CCN(C(=O)c2cnccn2)[C@H](C(=O)N[C@H]2CCCNC2=O)C1,10%
COc1ccc(CC(=O)N2CC[C@@H](CC(=O)O)[C@@H](CCN3CCN(c4ccc(F)cc4)CC3)C2)cc1,-23%
COc1ccc(NC(=O)N[C@@H]2C=C[C@@H](c3c(C)nn(-c4ccccn4)c3C)C2)cc1,i
COc1ccc(CNC(=O)COCc2cc(-c3ccc4c(c3)OCO4)on2)cc1,150%
COc1cccc(-c2cc(C(=O)Nc3ccc(Br)c(C)c3)[nH]n2)c1,-26%
COCCN1C(=O)[C@H]2CN(Cc3cccc(Cl)c3F)C[C@H]2C1=O,-8%
COCCOc1cc(C)c2c(c1C)C[C@H](C(C)C(=O)NC(C)(C)C)CC2 (stereo partly drawn),-5%[44.1 µM]
CCCCN1CC(c2nc3ccccc3n2CCCCOc2ccccc2C)CC1=O (stereo not drawn),10µM*
SMILES,Pf Dd2 growth
Cc1cc(C)cc(NC(=O)c2cnn(-c3ccc(C)c(C)c3)c2C2CCNCC2)c1,4µM*
CCCCNC(=O)C1CCN(C(=O)N2CC(C)Oc3ccc(Cl)cc32)CC1 (stereo not drawn),-12%
COCCN1C(=O)c2ccccc2C(C(=O)Nc2nc3c(s2)CCC3)C12CCCC2 (stereo not drawn),13µM*
C=CCNC(=O)c1ccc(-c2nnc3ccc(NC(=O)C4CCC4)cn23)cc1,3.2µM*
CCc1nnc2ccc(NCc3ccccc3)nn12,6.3µM*
CCc1cc(NCCc2nc(C)cs2)n2nccc2n1,i
c1cnc2nc(-c3ccsc3)[nH]c2c1,-19%[44.1 µM]
O=C(c1ccc(OC2CCN(C(=O)c3ccccc3)CC2)nc1)N1CCOCC1,-3%
COCCc1noc(-c2ccccc2OC2CN(S(=O)(=O)C(C)C)C2)n1,8.9µM*
CCc1ccccc1NC(=O)Cn1ncc2c(C)n(Cc3ccccc3F)c(C)c2c1=O,-7%
Cc1cc(OCCN(C)C)c(C)c2c1CC[C@@H]([C@H](C)C(=O)NCc1ccccc1)C2,-24%[44.1 µM]
CCOC(=O)c1ccc(NC(=O)Cn2cccc2-c2nc(-c3ccc(OC)c(F)c3)no2)cc1,40%
CC(=O)N[C@@H]1CN(Cc2ccc(F)c(Br)c2)C[C@H]1CO,-26%
O=C(NC1CCCC1)c1cc(CN2CCOCC2)on1,-2%
Cn1ccnc1CNCC1(CO)C[C@@H](O)[C@@H](O)C1 (stereo partly drawn),3%[44.1 µM]
COC[C@H]1CCCN1Cc1nc(C2(O)CCN(C(C)=O)CC2)cs1,44%[44.1 µM]
O=C(Cc1cccnc1)NCC(=O)N1CCCCCNC(=O)CC1c1ccccc1 (stereo not drawn),28%
O=C(O)c1cc(NC2(c3ccccc3)C(=O)c3ccccc3C2=O)ccc1Cl,-1%
CCCn1c(SCC(O)c2ccccc2)nc2ccccc21 (stereo not drawn),-9%
